The whole screen tested about 300,000 compounds, of which about 3,300 (1.1%) were called active. Not shown: some 6% with an inconclusive outcome. Many of the other results were omitted from the sample, so actives are more common in it than they were. Unmarked numbers belong to inactive results.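 How the source made its calls: active means more than half of the replicate wells show a fall in the fluorescence ratio signal beyond about 16% (limit read from the data, passing the limit was not always enough); inconclusive means exactly half of the replicate wells pass the set limit; inactive means fewer than half of replicates pass the limit.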

A word on the inhibition: it is the drop in the measured response relative to a control, in per cent.

The assay concerns Ran GTPase (GTP-bound) - importin-beta complex. Description: inhibitors of RanGTP-importin-beta interaction, primary screen, biochemical, FRET, CFP-Ran, YFP-importin-beta, homogeneous (AID 2216).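 Further: 0% = DMSO wells and 100% = Ran loaded with GDP instead of GTP.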 Particulars: cell-free CFP-Ran/YFP-importin-beta FRET ratio; hits give high values; concentration not given here.
Take `CC(=O)Nc1ccc(Nc2c3ccccc3nc3ccccc23)cc1`: the inhibition was 52.8% (active).
As for `O=c1c(-c2ccccc2)coc2cc(O)ccc12`, the inhibition was -0.924%.
On to `CCC1CCC/C1=N\NC(=O)c1ccc(Cl)cc1` (centres undefined), for which the inhibition is -0.716%.
Take `COCc1[nH]nc2c1C(C1C=CCCC1)C(C#N)=C(N)O2` (centres undefined): the inhibition is -7.86%.
The figure for `COC(=O)CSc1nc2ccccc2c(=O)n1Cc1ccccc1` is 5.12%; for `CCOC(=O)C1=C(O)/C(=C/c2ccc(OCC(=O)Nc3ccc(C)cc3)cc2)N=C1C` it is 70.2% (active).
The figure for `CCOC(=O)c1cccc(NC(=O)c2ccc(F)cc2F)c1` is -2.82%; for `O=C(CSc1ccc(-c2ccc(-n3cccn3)cc2)nn1)Nc1ccc([N+](=O)[O-])cc1` it is -0.399%; for `Cn1c(-c2ccc(C(=O)c3ccccc3)s2)nc2ccccc21` it is 21.5% (active).
The figure for `CCCCCCc1ccc(O)cc1O` is -0.89%; for `CS(=O)(=O)N(CC(=O)N1CCc2ccccc2C1)c1ccc(Br)cc1` it is 0.322%; for `Cc1cccn2c(=O)c3cc(C#N)c(=O)n(CCCN4CCOCC4)c3nc12` it is 117% (active).
With `CN(C)S(=O)(=O)c1ccc(N2CCCC2)c(C(=O)Nc2ccc(Br)cc2F)c1`, the inhibition is 0.866%.
For `CCc1cccc(NC(=O)COC(=O)C2CCN(c3ccc(C(F)(F)F)cn3)CC2)c1` the value was -2.11%; for `CCCc1cc(=O)oc2c(C)c(O)c(CN3CCCCC3)cc12`, 58.6% (active); for `O=C(CNS(=O)(=O)c1ccccc1)N1CCN(C(=O)c2ccco2)CC1`, 1.51%.
The figure for `COC(=O)c1cccc(NS(C)(=O)=O)c1` is 3.63%; for `Cc1cc(C)c2nc(N3CCCC3)c(C#N)cc2c1` it is 2.23%; for `COc1ccc(-n2cnc3cc(C(=O)NC4CCCC4)ccc32)cc1` it is -1.26%.
The figure for `CCN(CC(=O)Nc1ccc(S(=O)(=O)N2CCCC2)cc1)CC(=O)Nc1cccc(OC)c1` is 4.35%; for `CCC(=O)OCCNc1nc(-c2ccccc2)nc2ccccc12` it is -0.305%.
For `COC(=O)c1ccc(SCc2ccccc2)nc1`, the inhibition is 1.08%.
The figure for `Cc1cc(C)c2nc(-c3ccco3)cc(C(=O)O)c2c1` is -1.33%.
The figure for `CC1Cc2cc(/C(O)=C3\C(=O)C(=O)N(CCN4CCOCC4)C3c3ccccc3F)ccc2O1` (centres undefined) is 1.9%.
For `CCN(CC(=O)Nc1c(F)cccc1F)C(=O)CN1c2cccc3cccc(c23)S1(=O)=O` the value was -0.907%; for `CCOC(=O)/C(C#N)=C/c1ccc(N2CCCCC2)cc1`, 91% (active); for `Cc1ccccc1NC(=O)NNC(=O)OC(C)(C)C`, 3.65%.
As for `Oc1ccc(N=Cc2sc3ccccc3c2Cl)cc1`, the inhibition is 5.46%.
With `COc1ccc(N2CCN(C(=O)/C(C#N)=C/c3ccccc3)CC2)cc1`, the inhibition is -3.23%.
With `CCN(CC(=O)Nc1c(F)cccc1F)C(=O)c1ccc(-c2ccccc2)cc1`, the inhibition was -2.68%.
Take `O=C(Nc1ccc(C(=O)N2CCOCC2)cc1)Nc1cccc(C(F)(F)F)c1`: the inhibition was -2.36%.
The figure for `CC(C)N(Cc1ccccc1)C(=O)COC(=O)c1ccccc1SCC(=O)N1CCCC1` is -1.94%; for `CCOC(=O)C1CCN(Cc2c(C(=O)N3CCOCC3)nc3c(C)cccn23)CC1` it is -0.645%.
For `CCOC(=O)c1cc2ccccc2n1CC(=O)c1ccccc1` the value was -1.27%; for `CC1CC(=O)N(CC(=O)Nc2cccc(Cl)c2)c2ccccc2S1(=O)=O` (centres undefined), 18.5% (active); for `COc1ccc(C(C#N)(CC(=O)O)c2cnccn2)cc1OC` (centres undefined), 5.73%.
On to `CCC1=C(C(=O)OC)C(c2cc(OC)ccc2OC)C(C#N)=C(N)O1` (centres undefined), for which the inhibition is -4.33%.
Take `O=C(c1ccc(F)cc1)N1CCC(C(=O)N2CCN(S(=O)(=O)c3ccccc3Br)CC2)CC1`: the inhibition is 4.17%.
For `Cc1cc(NC(C)C)n2c(nc3ccccc32)c1C#N` the value was -3.25%; for `COC(=O)NNC1=CC(=O)CC(C)(C)C1`, 2.34%.
As to `CCC1(c2ccccc2)NC(=O)N(CC(=O)c2ccc3c(c2)OCO3)C1=O` (centres undefined), the inhibition was 1.92%.
For `Cc1ccc2nc3c(cc(C(=O)NCCc4ccccc4)c(=N)n3CC3CCCO3)c(=O)n2c1` (centres undefined), the inhibition was 182% (active).
Consider `Cc1ccc(NC(=O)CN2CCc3ccccc3C2)cc1C`, for which the inhibition is 6.66%.
As to `COc1ccc2c(c1)CCNC2Cc1ccc(OC)c(O)c1` (centres undefined), the inhibition is 96.2% (active).
For the compound `COc1cc(C2C(C(=O)c3ccc(C)o3)=C(O)C(=O)N2CCc2ccccc2)ccc1O` (centres undefined), the inhibition was -0.99%.
Consider `CCCc1nnc(NC(=O)c2cccs2)s1`, for which the inhibition is -123%.
For `CCN1CCN(CC(=O)Nc2sc3c(c2C#N)CCC3)CC1` the value was -1.32%.
On to `COc1cc(/C=N\Nc2ccc([N+](=O)[O-])cn2)ccc1OCC(=O)O`, for which the inhibition is 69.7% (active).
As for `O=C(c1ccc(F)c(S(=O)(=O)N2CCOCC2)c1)N(CCc1ccccc1)Cc1ccccc1`, the inhibition is 7.49%.
For `COc1cccc(/C=C/C(=O)OCC(=O)N2CCCc3ccccc32)c1` the value was 3.35%; for `CCOc1cc(C(=O)Nc2ccc(S(=O)(=O)Nc3cnc4ccccc4n3)cc2)cc(OCC)c1OCC`, 7.91%; for `Oc1c(CN2CCN(c3ccc(F)cc3)CC2)cc(Cl)c2cccnc12`, 24.8% (active).
For `Cc1ccc(C(=O)Nc2cccc3ncccc23)cc1[N+](=O)[O-]`, the inhibition was -5.75%.
Consider `CCOc1ccc(C(=O)NC2CCN(C(=O)Nc3ccccc3OC)CC2)cc1`, for which the inhibition is -1.22%.
For `Cc1ccc(C(=O)NC(=S)NCCN2CCOCC2)cc1` the value was -2.12%.
`Cc1nc2ccccc2c(=O)n1-c1ccc(F)c(NC(=O)c2cccs2)c1`: the inhibition was 7.77%.
For `Cn1cnnc1SCc1nnc(-c2ccccc2Br)o1` the value was 2.51%.
The figure for `CCN1CCc2nc(NC(=O)c3cc(F)c(F)cc3Cl)sc2C1` is 19.6% (active); for `Cc1ccccc1OCC(=O)NNC(=O)c1ccc(-n2cncn2)c([N+](=O)[O-])c1` it is 3.51%.

The values are drawn from PubChem BioAssay AID2216 (Broad Institute, 2009).
